This is one part of the list. The true hit rate is not given.
B1: HC751 (peptide)
chain: CARAAVCTRGAGNASASA
B2: HC580 (peptide)
chain: CAISWCLWWLAGNASASA
B3: FS-3048 (peptide)
chain: CARRIRPTHPAGNASASA
B4: HC1959 (peptide)
chain: CAPCTTPCSGAGNASASA
B5: FS-2679 (peptide)
chain: CARHPRSPPRAGNASASA
B6: FS-2836 (peptide)
chain: CARTRRQDIRAGNASASA
B7: FS-2416 (peptide)
chain: CARFRRQQWKAGNASASA
B8: HC1321 (peptide)
chain: CASPPVPPPRAGNASASA
B9: FS-1705 (peptide)
chain: CARFRRLWPCAGNASASA
B10: FS-2664 (peptide)
chain: CARFRRQDIRAGNASASA
B11: FS-2910 (peptide)
chain: CAREERSWFRAGNASASA
B12: HC1484 (peptide)
chain: CATVTESDIRAGNASASA
B13: HC1822 (peptide)
chain: CADQMEECSQAGNASASA
B14: HC2022 (peptide)
chain: CAVQCCSMSYAGNASASA
B15: HC300 (peptide)
chain: CADLCGSVFLAGNASASA
B16: HC1361 (peptide)
chain: CASDGSWSTVAGNASASA
B17: FS-2885 (peptide)
chain: CARAKRQKDFAGNASASA
B18: FS-2199 (peptide)
chain: CARWKRNLDFAGNASASA
B19: FS-3214 (peptide)
chain: CARWKRGLDWAGNASASA
B20: FS-1806 (peptide)
chain: CARWKRPAFTAGNASASA
B21: FS-3131 (peptide)
chain: CARWKRPIDLAGNASASA
B22: HC271 (peptide)
chain: CALHTPGCVPAGNASASA
B23: HC1656 (peptide)
chain: CAWIWFCLLLAGNASASA
B24: FS-504 (peptide)
chain: CASQSRIRRMAGNASASA
B25: FS-511 (peptide)
chain: CATQSRIRRMAGNASASA
B26: FS-175 (peptide)
chain: CAKWSRHRRMAGNASASA
B27: FS-1601 (peptide)
chain: CAMRLRIRRMAGNASASA
B28: FS-276 (peptide)
chain: CAMRAFQRRMAGNASASA
B29: FS-1314 (peptide)
chain: CACWPRHRRVAGNASASA
B30: HC903 (peptide)
chain: CATQRRGRTGAGNASASA
B31: HC841 (peptide)
chain: CANIEEVALSAGNASASA
B32: FS-1881 (peptide)
chain: CAIKKRFQTTAGNASASA
B33: FS-527 (peptide)
chain: CAFYLRRRRRAGNASASA
B34: FS-33 (peptide)
chain: CAIKKRRRRRAGNASASA
B35: HC342 (peptide)
chain: CASMVGNWAKAGNASASA
B36: HC2494 (peptide)
chain: CASKPCSAHLAGNASASA
B37: FS-400 (peptide)
chain: CAARARLGRQAGNASASA
B38: FS-301 (peptide)
chain: CASQARLGRIAGNASASA
B39: FS-1185 (peptide)
chain: CAARARLPRDAGNASASA
B40: FS-1585 (peptide)
chain: CAARPRRARQAGNASASA
B41: FS-978 (peptide)
chain: CAARGRGGRDAGNASASA
B42: FS-1297 (peptide)
chain: CAACPRRARGAGNASASA
B43: FS-1098 (peptide)
chain: CATRARLSRPAGNASASA

Biological target: furin, P09958
Experiment: furin cleavage Z-score vs untreated control; higher = more cleavage, active = 3.5 or more, inactive = 1 or less, 8 variable residues between constant flanks
Method in brief: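 Reactions of 0.01 ml ran for 7.5, 15 or 30 min in 50 mM HEPES pH 7.5 with CaCl2 and NaCl, at 1:10 enzyme:substrate. In them, purified furin acted on bead-held 8-mer peptides fused to a cDNA oligonucleotide. The cleavage Z-score was obtained by lowess-adjusting log sequencing counts of released DNA against furin-free reactions and scaling by median absolute deviation.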

furin, P09958, sequence (P09958 whole entry): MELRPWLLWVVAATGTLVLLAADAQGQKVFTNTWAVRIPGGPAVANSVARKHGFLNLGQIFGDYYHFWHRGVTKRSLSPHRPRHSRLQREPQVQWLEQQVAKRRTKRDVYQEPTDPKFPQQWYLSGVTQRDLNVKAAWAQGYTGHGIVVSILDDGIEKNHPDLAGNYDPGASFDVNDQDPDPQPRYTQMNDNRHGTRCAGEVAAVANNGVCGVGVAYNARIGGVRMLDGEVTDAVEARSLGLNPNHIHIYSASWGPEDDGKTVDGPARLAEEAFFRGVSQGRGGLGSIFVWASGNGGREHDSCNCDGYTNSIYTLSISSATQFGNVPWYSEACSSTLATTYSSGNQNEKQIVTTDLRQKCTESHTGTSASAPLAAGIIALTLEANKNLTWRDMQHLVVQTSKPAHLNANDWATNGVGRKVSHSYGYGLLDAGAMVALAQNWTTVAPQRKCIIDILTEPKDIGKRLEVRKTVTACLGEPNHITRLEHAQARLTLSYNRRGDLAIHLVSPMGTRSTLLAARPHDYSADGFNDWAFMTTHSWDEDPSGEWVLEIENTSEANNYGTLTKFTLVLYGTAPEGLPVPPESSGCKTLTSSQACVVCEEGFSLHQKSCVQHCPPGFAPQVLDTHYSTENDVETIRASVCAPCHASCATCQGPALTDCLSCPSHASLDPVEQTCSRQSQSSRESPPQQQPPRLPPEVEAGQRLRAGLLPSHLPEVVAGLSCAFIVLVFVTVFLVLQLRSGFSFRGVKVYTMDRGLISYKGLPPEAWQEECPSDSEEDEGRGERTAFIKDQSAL

Row | Sequence | furin cleavage Z-score (7.5 min) | furin cleavage Z-score (15 min) | furin cleavage Z-score (30 min)
1 | B1 | 0.0348 (inactive) | -0.103 (inactive) | -0.127 (inactive)
2 | B2 | -1.57 (inactive) | -0.298 (inactive) | -1.76 (inactive)
3 | B3 | -1.48 (inactive) | -0.376 (inactive) | -2.07 (inactive)
4 | B4 | -0.283 (inactive) | -0.0949 (inactive) | 0.269 (inactive)
5 | B5 | 2.12 | 2.59 | 4.01 (active)
6 | B6 | 3.19 | 3.96 (active) | 4.46 (active)
7 | B7 | -0.28 (inactive) | -0.542 (inactive) | -0.363 (inactive)
8 | B8 | 0.641 (inactive) | 2.74 | 1.49
9 | B9 | -0.433 (inactive) | -0.574 (inactive) | 0.464 (inactive)
10 | B10 | 2.04 | 2.56 | 4.18 (active)
11 | B11 | 1.59 | -0.354 (inactive) | -1.01 (inactive)
12 | B12 | -1.23 (inactive) | -2.19 (inactive) | -1.8 (inactive)
13 | B13 | -1.95 (inactive) | 0.171 (inactive) | 0.415 (inactive)
14 | B14 | -0.966 (inactive) | 0.322 (inactive) | 0.723 (inactive)
15 | B15 | -2.25 (inactive) | -0.764 (inactive) | -0.906 (inactive)
16 | B16 | 1.87 | 1.47 | 0.994 (inactive)
17 | B17 | 3.42 | 4.84 (active) | 4.86 (active)
18 | B18 | 6.47 (active) | 7.97 (active) | 10.7 (active)
19 | B19 | 7.21 (active) | 8.26 (active) | 10.3 (active)
20 | B20 | -0.259 (inactive) | 0.293 (inactive) | -0.665 (inactive)
21 | B21 | -0.222 (inactive) | 0.7 (inactive) | 0.99 (inactive)
22 | B22 | -1.15 (inactive) | -0.17 (inactive) | 0.0406 (inactive)

Row | Sequence | furin cleavage Z-score (7.5 min) | furin cleavage Z-score (15 min) | furin cleavage Z-score (30 min)
23 | B23 | -0.725 (inactive) | -0.337 (inactive) | -0.583 (inactive)
24 | B24 | 9.85 (active) | 9.09 (active) | 8.46 (active)
25 | B25 | 5.23 (active) | 7.4 (active) | 6.25 (active)
26 | B26 | 11.5 (active) | 12.9 (active) | 11.2 (active)
27 | B27 | 10.1 (active) | 8.78 (active) | 9.1 (active)
28 | B28 | -1.44 (inactive) | -1.21 (inactive) | -0.935 (inactive)
29 | B29 | 0.553 (inactive) | 1.38 | 2.27
30 | B30 | -0.796 (inactive) | -0.169 (inactive) | -0.351 (inactive)
31 | B31 | 0.342 (inactive) | 0.83 (inactive) | -1.19 (inactive)
32 | B32 | -0.863 (inactive) | -1.06 (inactive) | -0.368 (inactive)
33 | B33 | 2.84 | 3.02 | 3.78 (active)
34 | B34 | 7.42 (active) | 7.44 (active) | 6.1 (active)
35 | B35 | 1.34 | 0.0553 (inactive) | 0.702 (inactive)
36 | B36 | 1.46 | 0.933 (inactive) | 0.45 (inactive)
37 | B37 | 5.77 (active) | 6.39 (active) | 5.75 (active)
38 | B38 | -1.06 (inactive) | -0.739 (inactive) | -0.311 (inactive)
39 | B39 | 9.09 (active) | 9.62 (active) | 6.75 (active)
40 | B40 | 9.65 (active) | 12 (active) | 7.48 (active)
41 | B41 | 0.0621 (inactive) | -0.261 (inactive) | -0.608 (inactive)
42 | B42 | -0.34 (inactive) | -0.615 (inactive) | -0.259 (inactive)
43 | B43 | -0.0765 (inactive) | -0.0832 (inactive) | -0.467 (inactive)
